Consider nine compounds from PubChem BioAssay (NCI).

Structures are written as SMILES. The panel holds about 79,000 compounds, 15% with a hit somewhere; the sample as a whole holds those more often. Values without a mark were called inactive. Activity calls are given as the source filed them. Rule as the data show it: active = growth inhibition above about 70%; inactive = the rest.

Experiment [1] can be described thus: NCI Yeast Anticancer Drug Screen. Data for the rad50 strain (AID 155).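 Also: 0% = growth of vehicle-only cultures of the same strain.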 To be noted: S. cerevisiae rad50 strain growth inhibition, hits give high values. The essentials:
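A DNA repair-deficient yeast mutant serves as the test organism; compound-induced growth inhibition is calculated against vehicle-treated cells.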

Experiment [2] is described as follows: NCI Yeast Anticancer Drug Screen. Data for the mec2-1 strain (AID 157). To be noted: S. cerevisiae mec2-1 strain, hits give high values. Put shortly:
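Using mec2-1 yeast: add compound, measure growth, express inhibition versus vehicle-treated cultures.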

A short description of experiment [3]: NCI Yeast Anticancer Drug Screen. Data for the sgs1 mgt1 strain (AID 161).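 Also: 0% = growth of cultures given vehicle only.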 To be noted: S. cerevisiae sgs1 mgt1 strain, hits give high values. Put shortly:
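Compounds are added to genetically altered yeast, and growth is compared with cultures given vehicle alone to give percent inhibition.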

Experiment [4] can be described thus: NCI Yeast Anticancer Drug Screen. Data for the cln2 rad14 strain (AID 165).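 Also: 0% = growth equal to vehicle treated cultures.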 To be noted: S. cerevisiae cln2 rad14 strain, hits give high values. The essentials:
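Yeast strain cln2 rad14, bearing defects in cell cycle control and DNA repair, serves as the test system; values reflect growth inhibition compared with vehicle.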

Experiment [5] in a line: NCI Yeast Anticancer Drug Screen. Data for the bub3 strain (AID 167). To be noted: S. cerevisiae bub3 mutant strain, hits give high values. Put shortly: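 Inhibition values come from growth of compound-treated mutant yeast normalised to vehicle-treated controls.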
A short description of experiment [6]: NCI Yeast Anticancer Drug Screen. Data for the mlh1 rad18 strain (AID 175). The note with it: S. cerevisiae mlh1 rad18 strain growth inhibition, hits give high values. Put shortly: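 Steps: expose repair-defective yeast to compound; measure growth; express inhibition against vehicle-treated controls.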
Where [7] appears, read: at 5.0 µM (retest, dose inferred, filed as 0.5).
The mark [8] stands for this setting: at 50.0 µM (retest, dose inferred, filed as 5.0).

Turning to `O=C1CCC(Cc2ccc(C(F)(F)F)cc2)C(=O)N1` (configuration not stated), the growth inhibition in experiment [1] (setting [7]) is -3%; in experiment [1] (setting [8]), 7%; in experiment [1] (at 50.0 µM), 1.65%; in experiment [2] (setting [7]), -1%; in experiment [2] (setting [8]) it was 3%; in experiment [2] (at 50.0 µM), 22.1%. Further, the growth inhibition in experiment [3] (setting [7]) was 2%; in experiment [3] (setting [8]), 92% (active); in experiment [3] (at 50.0 µM), 95.8% (active); in experiment [4] (setting [7]), -3%; in experiment [4] (setting [8]), 5%; in experiment [4] (at 50.0 µM) it was -42.7%. The growth inhibition in experiment [5] (setting [7]) was -2%; in experiment [5] (setting [8]) it was -2%; in experiment [5] (at 50.0 µM) it was -52.6%; in experiment [6] (setting [7]), -4%; in experiment [6] (setting [8]) it was 3%; in experiment [6] (at 50.0 µM), 6.6%.

For `CC(=O)c1c2c(cc3c1CC1(C3)Cc3cc4c(c(C(=O)O)c3C1)CCCC4)CCCC2` (configuration not stated) (tested in a mixture with another compound), the growth inhibition in experiment [1] (setting [7]) is 90% (active); in experiment [1] (setting [8]) it was 99% (active); in experiment [1] (at 50.0 µM), 77.7% (active); in experiment [2] (setting [7]) it was 84% (active); in experiment [2] (setting [8]), 99% (active); in experiment [2] (at 50.0 µM), 97% (active). The growth inhibition in experiment [3] (setting [7]) is 94% (active); in experiment [3] (setting [8]) it was 99% (active); in experiment [3] (at 50.0 µM), 97.8% (active); in experiment [4] (setting [7]), 94% (active); in experiment [4] (setting [8]) it was 99% (active); in experiment [4] (at 50.0 µM) it was 97.9% (active). The growth inhibition was 82% (active) in experiment [5] (setting [7]); 99% (active) in experiment [5] (setting [8]); 96% (active) in experiment [5] (at 50.0 µM); 96% (active) in experiment [6] (setting [7]); 99% (active) in experiment [6] (setting [8]); 98% (active) in experiment [6] (at 50.0 µM).

For the compound `Nc1ccccc1Sc1ccc(C(F)(F)F)cc1[N+](=O)[O-]`, the growth inhibition was -1% in experiment [1] (setting [7]); 23% in experiment [1] (setting [8]); 99.1% (active) in experiment [1] (at 50.0 µM); 2% in experiment [2] (setting [7]); 30% in experiment [2] (setting [8]); 99% (active) in experiment [2] (at 50.0 µM). Also, the growth inhibition in experiment [3] (setting [7]) was 0%; in experiment [3] (setting [8]) it was 23%; in experiment [3] (at 50.0 µM), 99.2% (active); in experiment [4] (setting [7]) it was -2%; in experiment [4] (setting [8]), 22%; in experiment [4] (at 50.0 µM), 94.7% (active). The growth inhibition was 6% in experiment [5] (setting [7]); 26% in experiment [5] (setting [8]); 98.7% (active) in experiment [5] (at 50.0 µM); -1% in experiment [6] (setting [7]); 19% in experiment [6] (setting [8]); 98.9% (active) in experiment [6] (at 50.0 µM).

Take `COc1ccc(NCCN(C)C)c2c(=O)c3ccccc3sc12`: the growth inhibition is 13% in experiment [1] (setting [7]); 53% in experiment [1] (setting [8]); 90.4% (active) in experiment [1] (at 50.0 µM); 1% in experiment [2] (setting [7]); 45% in experiment [2] (setting [8]); 37.4% in experiment [2] (at 50.0 µM). Further, the growth inhibition in experiment [3] (setting [7]) was -1%; in experiment [3] (setting [8]), 39%; in experiment [3] (at 50.0 µM), 41.6%; in experiment [4] (setting [7]) it was -3%; in experiment [4] (setting [8]), 16%; in experiment [4] (at 50.0 µM), -1.05%. Also, the growth inhibition in experiment [5] (setting [7]) is -7%; in experiment [5] (setting [8]), 0%; in experiment [5] (at 50.0 µM), 50.2%; in experiment [6] (setting [7]), -3%; in experiment [6] (setting [8]) it was 43%; in experiment [6] (at 50.0 µM) it was 69.4%.

For `c1ccc(CCNCc2ccco2)nc1`, the growth inhibition in experiment [1] (setting [7]) is -2%; in experiment [1] (setting [8]), -5%; in experiment [1] (at 50.0 µM), 42.5%; in experiment [2] (setting [7]), -7%; in experiment [2] (setting [8]) it was -20%; in experiment [2] (at 50.0 µM), 0.6%. Further, the growth inhibition in experiment [3] (setting [7]) was -7%; in experiment [3] (setting [8]) it was -26%; in experiment [3] (at 50.0 µM) it was -21.2%; in experiment [4] (setting [7]), -18%; in experiment [4] (setting [8]) it was -91%; in experiment [4] (at 50.0 µM), 23.6%. The growth inhibition in experiment [5] (setting [7]) was 3%; in experiment [5] (setting [8]), -2%; in experiment [5] (at 50.0 µM) it was -24.3%; in experiment [6] (setting [7]), -7%; in experiment [6] (setting [8]), -3%; in experiment [6] (at 50.0 µM), 7.7%.

Regarding `C=Cc1ccccc1C1(O)C=CC(OC)(OC)C=C1`, the growth inhibition is 17% in experiment [1] (setting [7]); 25% in experiment [1] (setting [8]); 44% in experiment [1] (at 50.0 µM); 11% in experiment [2] (setting [7]); 16% in experiment [2] (setting [8]); 7.1% in experiment [2] (at 50.0 µM). For the same compound, the growth inhibition is 12% in experiment [3] (setting [7]); 14% in experiment [3] (setting [8]); 34.5% in experiment [3] (at 50.0 µM); 17% in experiment [4] (setting [7]); 31% in experiment [4] (setting [8]); -2.15% in experiment [4] (at 50.0 µM). The growth inhibition in experiment [5] (setting [7]) was 8%; in experiment [5] (setting [8]), 9%; in experiment [5] (at 50.0 µM), 44.2%; in experiment [6] (setting [7]), 21%; in experiment [6] (setting [8]) it was 32%; in experiment [6] (at 50.0 µM) it was 15.2%.

As to `O=C1/C(=C/c2ccc3c(c2)OCO3)Sc2scc(-c3ccc(O)c(O)c3)[n+]21`, the growth inhibition is 25% in experiment [1] (setting [7]); 98% (active) in experiment [1] (setting [8]); 83.8% (active) in experiment [1] (at 50.0 µM); 33% in experiment [2] (setting [7]); 99% (active) in experiment [2] (setting [8]); 88.3% (active) in experiment [2] (at 50.0 µM). In addition, the growth inhibition is 67% in experiment [3] (setting [7]); 98% (active) in experiment [3] (setting [8]); 91% (active) in experiment [3] (at 50.0 µM); 26% in experiment [4] (setting [7]); 98% (active) in experiment [4] (setting [8]); 89.4% (active) in experiment [4] (at 50.0 µM). The growth inhibition is 97% (active) in experiment [5] (setting [7]); 98% (active) in experiment [5] (setting [8]); 88.5% (active) in experiment [5] (at 50.0 µM); 27% in experiment [6] (setting [7]); 99% (active) in experiment [6] (setting [8]); 90.8% (active) in experiment [6] (at 50.0 µM).

On to `CS(C)=O.[Cl-].[Cl-].[NH-]CC(O)CN(Cc1ccccc1)CC(O)CN.[Pt]` (configuration not stated), for which the growth inhibition in experiment [1] (setting [7]) was -15%; in experiment [1] (setting [8]) it was 4%; in experiment [1] (at 50.0 µM), 31.9%; in experiment [2] (setting [7]), 18%; in experiment [2] (setting [8]), 20%; in experiment [2] (at 50.0 µM) it was 1%. The growth inhibition was 2% in experiment [3] (setting [7]); 18% in experiment [3] (setting [8]); 17.7% in experiment [3] (at 50.0 µM); 39% in experiment [4] (setting [7]); 14% in experiment [4] (setting [8]); -6.25% in experiment [4] (at 50.0 µM). In addition, the growth inhibition is -19% in experiment [5] (setting [7]); -11% in experiment [5] (setting [8]); -5.7% in experiment [5] (at 50.0 µM); -13% in experiment [6] (setting [7]); -4% in experiment [6] (setting [8]); 7.75% in experiment [6] (at 50.0 µM).

Consider `Cc1cc(O)ccc1SC#N`, for which the growth inhibition is -11% in experiment [1] (setting [7]); 53% in experiment [1] (setting [8]); 87.2% (active) in experiment [1] (at 50.0 µM); -22% in experiment [2] (setting [7]); 32% in experiment [2] (setting [8]); 80% (active) in experiment [2] (at 50.0 µM). In addition, the growth inhibition in experiment [3] (setting [7]) is -13%; in experiment [3] (setting [8]), 28%; in experiment [3] (at 50.0 µM), 79.9% (active); in experiment [4] (setting [7]), -3%; in experiment [4] (setting [8]) it was 21%; in experiment [4] (at 50.0 µM), 73.4% (active). The growth inhibition in experiment [5] (setting [7]) is -11%; in experiment [5] (setting [8]), 57%; in experiment [5] (at 50.0 µM), 79.3% (active); in experiment [6] (setting [7]), 7%; in experiment [6] (setting [8]), 66%; in experiment [6] (at 50.0 µM), 83.5% (active).
